Results from publication PMC5540273 (PLoS ONE, 2017).

What follows are molecules tested on EIF2AK1. Conditions: concentration: 1 μM, replicates: in singlicate; n = 1.
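Further: KINOMEscan kinase panel screen.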

| Structure (SMILES) | %Inh |
| --- | --- |
| COc1cc2c(cc1OCCN1CCNCC1)ncc1c3ccc(C#N)cc3[nH]c21 | 0% |
| CN(c1ccc(NC(=O)Nc2cc(C(F)(F)F)ccc2F)cc1)c1ccnc(Nc2ccc(S(N)(=O)=O)cc2)n1 [GW809893] | 10% |
| COc1ccc(Nc2nccc(N3CCC(NC(=O)Nc4cccc(OC)c4)C3)n2)cc1 (centres unmarked) [GSK1379742] | 0% |
| COc1cccc(-c2ccc3c(NC(=O)C4CC4)n[nH]c3n2)c1 [SB-710903] | 5% |
| CNC(=O)c1ccccc1Nc1nc(Nc2ccc(N3CCOCC3)cc2)ncc1Cl.Cl [GSK1576028] | 0% |
| O=C(NC1CCN(c2ccnc(Nc3ccc(F)cc3)n2)C1)c1cc2ccccc2s1 (centres unmarked) [GSK1379716] | 0% |
| O=C(Nc1cccc(Oc2ccc3nc(NC(=O)C4CC4)cn3n2)c1)c1ccccc1C(F)(F)F | 0% |
| Cl.c1ccc(-c2ccc3c(Nc4ccc5[nH]ncc5c4)ccnc3c2)nc1 [GW440137] | 0% |
| Cl.Cl.NCC(NC(=O)c1cc(-c2ccccc2)c(-c2ccnc3[nH]ccc23)s1)c1ccccc1 (centres unmarked) [GSK1321561] | 0% |
| C[C@@H](Oc1cc(-n2cnc3cc(-c4ccnc(NCCS(C)(=O)=O)c4)ccc32)sc1C(N)=O)c1ccccc1Cl [GSK907232] | 1% |
| O=C(Nc1cccc(-c2nn3ccccc3c2-c2ccnc(Nc3cccc(F)c3)n2)c1)c1c(F)ccc(F)c1Cl [GSK357952] | 39% |
| Cc1occc1-c1ncc(OC[C@@H](N)Cc2c[nH]c3ccccc23)cc1-c1ccc2[nH]nc(C)c2c1.O=C(O)C(F)(F)F [GSK682037] | 0% |
| CCc1ccc(-c2ccc3c(c2)-c2c(cnn2C)S(=O)(=O)N3C)cc1 | 0% |
| O=c1[nH]cc(-c2ccc(N3CCOCC3)cc2)c2sc(-c3cn[nH]c3)cc12 [GSK2276055] | 0% |
| Cc1cccc(NC(=O)Nc2ccc(Oc3ncnc4ccn(C)c34)cc2)c1 | 0% |
| CC(C)(C)c1ccc2nccc(Nc3cccc(O)c3)c2c1 [GW856795] | 0% |

| Structure (SMILES) | %Inh |
| --- | --- |
| COc1cc(Nc2nccc(-c3c(-c4cccc(NC(=O)c5c(F)cccc5F)c4)nn4ccccc34)n2)cc(OC)c1OC [GSK323521] | 39% |
| CCn1c(-c2nonc2N)nc2c(C#CC(C)(C)O)ncc(OCCCCN)c21.O=C(O)C(F)(F)F.O=C(O)C(F)(F)F [GSK507274] | 27% |
| O=C(Nc1cccc(-c2nn3ncccc3c2-c2ccnc(Nc3ccccc3)n2)c1)c1c(F)cccc1F [GSK198271] | 52% |
| Cn1cc(-c2ccc3c(c2)CCN3C(=O)Cc2cccc(Cl)c2)c2c(N)ncnc21 [GSK2606590] | 89% |
| CN1CCN(Cc2cccc(-c3ccc4c(Nc5ccc(Oc6ccccc6)cc5)ccnc4c3)c2)CC1 [GW578342] | 0% |
| Oc1cc(Nc2ccnc3cc(I)ccc23)ccc1F [GW552771] | 0% |
| CCCCc1nn2ncccc2c1-c1ccnc(Nc2ccc(N3CCN(C)CC3)cc2)n1 [GW684941] | 0% |
| O=C(Nc1n[nH]c2cc(-c3ccoc3)ccc12)C1CC1 [SB-738481] | 0% |
| COc1cccc(C2=C(Nc3ccc(Cl)c(C(=O)O)c3)C(=O)NC2=O)c1 [SB-390769] | 99.6% |
| CCS(=O)(=O)c1ccc(OC)c(Nc2nccc(-c3c(-c4cccc(NC(=O)c5c(F)cccc5F)c4)nn4ncccc34)n2)c1 [GSK326180] | 0% |
| Nc1ncc(-c2cccnc2)c2scc(-c3ccc4c(c3)CCN4C(=O)Cc3ccccc3)c12 [GSK683281] | 25% |
| Cc1ccc(C(=O)N2CC[C@@H](O)C2)cc1-n1c(C)cc(OCc2ccc(F)cc2F)c(Br)c1=O | 0% |
| CC(=O)Nc1nc2cnc(Nc3cc(NC(=O)c4cccc(C5(C#N)CC5)c4Cl)ccc3C)nc2s1 | 0% |
| COc1cc(Nc2nccc(N3CCC(NC(=O)c4cc5ccccc5s4)C3)n2)cc(OC)c1OC (centres unmarked) [GSK1379760] | 0% |
| Cc1ccc(C(=O)Nc2ccc(Nc3ccnc4cc(-c5nccs5)ccc34)cc2O)cc1.Cl [GW494702] | 6% |
| Cc1ccc(C)c(NC(=O)NC2CCN(c3ccnc(Nc4ccc(F)cc4)n3)C2)c1 (centres unmarked) [GSK1379720] | 0% |
